Shown are actives, neighbours in structure and some others; about 10% of the full set was active somewhere.
NPR1 antag = Natriuretic polypeptide receptor (hNpr1) antagonism - Primary qHTS; Potency, µM (top dose mostly 46.3 µM), for the others: at the highest dose activity change, negative = inhibition, most hits filed as inhibitors; hit rate 1.6% among 76,000; Atrial natriuretic peptide receptor 1 (Homo sapiens), P16066; HEK293 hNpr1 GloSensor cGMP, ANP-stimulated luminescence; calls by dose curve; note: nearly all actives have a fitted effect of over 60% in size
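HEK293 cells stably expressing human Npr1 and cGMP GloSensor pGS-40F, loaded 2 h with 2% GloSensor reagent, given compound 30 min at room temperature. Luminescence read before and 20 min after 0.1 nM hNppA.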
GPT2 inhibitor = Primary qHTS assay for inhibitors of Glutamate pyruvate transaminase 2 (GPT2); Recombinant GPT2, coupled pyruvate oxidase/HRP Amplex Red fluorescence; Alanine aminotransferase 2 (Homo sapiens), Q8TD30; AID 1671188, 2021; Potency, µM (series often up to 57.7 µM), inactives show at the highest dose activity change, negative = inhibition, most hits filed as inhibitors; hit rate 0.25% among 100,000; note: nearly all actives have a fitted effect of over 60% in size
Target sequence (Q8TD30 whole entry, looked up): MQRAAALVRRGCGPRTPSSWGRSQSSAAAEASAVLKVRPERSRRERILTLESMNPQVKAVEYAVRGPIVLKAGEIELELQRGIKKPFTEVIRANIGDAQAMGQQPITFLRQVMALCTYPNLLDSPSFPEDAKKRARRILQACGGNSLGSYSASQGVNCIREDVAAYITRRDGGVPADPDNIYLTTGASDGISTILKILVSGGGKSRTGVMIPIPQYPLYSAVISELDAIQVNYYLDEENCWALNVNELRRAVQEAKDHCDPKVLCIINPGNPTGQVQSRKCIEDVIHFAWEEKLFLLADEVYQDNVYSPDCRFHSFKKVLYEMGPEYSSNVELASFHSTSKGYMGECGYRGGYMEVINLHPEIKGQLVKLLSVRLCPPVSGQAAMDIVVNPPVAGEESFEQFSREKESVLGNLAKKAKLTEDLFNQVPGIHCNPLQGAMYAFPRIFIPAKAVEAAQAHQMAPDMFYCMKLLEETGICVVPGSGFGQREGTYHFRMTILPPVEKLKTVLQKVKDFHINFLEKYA
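Fluorescence read-out: pyruvate from GPT2 turnover coupled to pyruvate oxidase, HRP and Amplex Red (0.2mM ThPP, 0.2U/mL PO and HRP, 50uM Amplex final). Substrates 250uM a-KG, 2mM L-alanine; enzyme 10ng/uL; 30 min RT.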
HEK cytotox = Cytotoxic Profiling in HEK 293 Cell Line of Diverse Libraries Using Quantitative High-Throughput Screening | HEK 293 viability, ATP luminescence (CellTiter-Glo), 48-72 h | Potency, µM (top dose mostly 115 µM), without a hit: at the highest dose activity change, negative = cytotoxicity, usual class: inhibitors | hit rate 6.6% among 94,000 | AID 1345083, 2018; note: nearly all actives have a fitted effect of over 60% in size
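CellTiter-Glo luminescence (cellular ATP) was read after 48 or 72 hr of compound exposure at 37 degree Celsius. Cells were HEK 293 plated at 250 cells/well.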
3T3 cytotox = Cytotoxic Profiling in NIH 3T3 Cell Line of Diverse Libraries Using Quantitative High-Throughput Screening; Potency, µM (highest dose often 96.7 µM), for the others: at the top dose activity change, negative = cytotoxicity, hits mostly inhibitors; NIH 3T3 viability, CellTiter-Glo ATP luminescence, 48-72 h; AID 1345082, 2018; hit rate 4.3% among 94,000; note: nearly all actives have a fitted effect of over 55% in size
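ATP-dependent luminescence (CellTiter-Glo) served as the viability signal for NIH 3T3 cells treated with compound for 48 or 72 hr at 37 °C.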
FLuc inh = Firefly luciferase inhibition profiling of diverse chemical library using quantitative high-throughput screening; hit rate 2.5% among 76,000; Luciferin 4-monooxygenase (Photinus pyralis), P08659; purified P. pyralis luciferase, luminescence, biochemical; Potency, µM (top dose mostly 115 µM), most hits filed as inhibitors; note: nearly all actives have a fitted effect of over 65% in size
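Inhibitors were tested against purified firefly luciferase in a biochemical, low-substrate format (both substrates at 10uM) and luminescence measured with a CCD imager.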
* hit, by the source's call; i = inactive; ? = inconclusive; · = no result given; ! = not confirmed by another sample; [ ] = dose if it differs, or a comment. Unless noted, calls come from the whole dose curve; as a rule, active = well fitted curve in the direction sought with a large enough effect; inconclusive = small, poorly fitted or top-dose-only effect, or another doubt; inactive = no such curve, though single readings can be large; an effect the other way counts as inactive or inconclusive. % is set by controls: 0 for no effect and ±100 for the full control effect; potency is the fitted concentration of half-maximal effect.

SMILES	NPR1 antag	GPT2 inhibitor	HEK cytotox	3T3 cytotox	FLuc inh
CC(C)NC(=O)c1cnc2c(c1)N(C(=O)Cc1ccc(C(C)C)cc1)CCC2	-18.0%[70.6 µM]	-6.5%[88.5 µM]	?	?	i
c1cnc2nc(-c3c[nH]c4ccccc34)[nH]c2c1	-25.1%[70.6 µM]	-3.7%[88.5 µM]	?	?	44.7µM*
COCC(=O)N[C@H]1CC[C@]2(C)CC[C@@H]3[C@H](OC(=O)[C@H]3C)[C@H]2[C@@H]1C	-1.7%[70.6 µM]	i	-2.7%[172 µM]	-8.5%[174 µM]	i
CCn1ccc(C(=O)N2CC(Oc3ccc(-c4nc(-c5ccccc5)no4)cc3)C2)n1	-17.0%	i	?	39.8µM*	?
CC(=O)Nc1ccc(S(=O)(=O)N[C@H]2C[C@@H](c3nc(-c4ccc(F)cc4)no3)N(C)C2)cc1	?	4.5%	?	-27.9%	i
O=C(Nc1ccc2c(N3CCOCC3)ncnc2c1)c1ccccc1C(F)(F)F	4.7%	i	?	28.2µM*	i
Cc1cnc(-c2ccccc2)n1CCC1CCN(C(=O)C2(c3ccccc3)CC2)CC1	·	1.4%	35.5µM*	?	·
Cc1nnc2ccc(N3CCOCC3)nn12	2.2%	i	i	2.6%	i
COc1ccc(NC(=O)O[C@@H]2CC[C@]3(C)C(CC[C@@H](O)[C@H]3CC(=O)NCc3ccccc3OC)[C@]2(C)CO)cc1 (some centres undefined)	-7.7%	4.6%	?	-29.4%	i
Cc1ccc(Nc2ccnc(N3CCC(NC(=O)N(C)C)CC3)n2)cc1	·	i	?	44.7µM*	·
Clc1cccc(-c2cnc([C@@H]3COCCN3Cc3ccccc3)[nH]2)c1	?	-0.7%[88.5 µM]	100µM*	79.4µM*	i
CN(C)C(=O)c1cc(-c2ccc(Cl)cc2)cn1C	-0.3%	-5.0%	?	-24.7%	?
Oc1ccccc1CN1CCOC[C@H]1c1ncc(-c2ccc(F)cc2)[nH]1	-24.2%[70.6 µM]	-11.4%[88.5 µM]	?	-28.9%[138 µM]	i
CC1(C(=O)NCc2ccncc2)CCCc2cnc(Nc3ccccc3)nc21 (centres undefined)	0.0%[70.6 µM]	i	-23.5%[172 µM]	100µM*	i
Cc1ccc(CNC(=O)N2CCCC(CN3CCC(C)CC3)CC2)cc1 (centres undefined)	-0.8%	i	i	i	i
CCN1c2cc(C(=O)Nc3ccc(Cl)c(C)c3)ccc2C(=O)N2CCCCC21 (centres undefined)	3.6%	i	15.8µM*	?	i
COc1ccc(CNC(=O)C2CN(C3CCCC3)C(=O)N2)cc1 (centres undefined)	·	?	-6.1%[172 µM]	-15.3%[138 µM]	·
COc1ccccc1-c1cccc(CN2CCCC(C(=O)NCc3ccc(C(F)(F)F)cc3)C2)c1 (centres undefined)	·	?	17.8µM*	22.4µM*	·
COCCNC(=O)Cc1c[nH]c2ncc(-c3cccnc3)cc12	2.7%[70.6 µM]	2.8%[88.5 µM]	-21.6%[172 µM]	?	i
COc1ccc(OCC(O)CN2CCC(=O)N(C3CCCC3)Cc3ccccc32)cc1 (centres undefined)	·	·	39.8µM*	?	·
CCOc1ccc(C2NC(=O)N(CCC(C)C)C3=C2C(=O)OC3)cc1 (centres undefined)	-0.2%	-7.1%	?	-21.7%	i
O=[S+]1([O-])c2cnccc2OC(COc2ccccc2)CN1C1Cc2ccccc2C1 (centres undefined)	·	i	?	?	·
COc1ccccc1-c1cccc(CN2CCC(NC(=O)N(C)C)CC2)c1	·	i	79.4µM*	?	·
Cc1ccc(C(=O)N2CCN(c3nccc(Nc4ccccc4F)n3)CC2)cc1	·	i	44.7µM*!	?	·
Cn1ncc2c(C(=O)NCCc3ccccc3)cc(-c3cccc(F)c3)nc21	·	·	?	-29.6%	·
SMILES	NPR1 antag	GPT2 inhibitor	HEK cytotox	3T3 cytotox	FLuc inh
Cn1ncc2c(C(=O)NCCc3cccc(F)c3)cc(-c3ccccc3C(F)(F)F)nc21	·	·	39.8µM*	?	·
COc1ccccc1-c1cccc(CN2CCCC(C(=O)NCc3ccc(F)cc3)C2)c1 (centres undefined)	·	i	31.6µM*	31.6µM*	·
O=C(NCc1cccc(Cl)c1)C1CCCN(c2ccnc3ccnn23)C1 (centres undefined)	·	0.9%	?	?	·
Cc1ccc2c(c1)N(CCCC(=O)N1CCCC(Cc3nncn3-c3ccccc3)C1)C(=O)CO2 (centres undefined)	·	2.7%	?	-24.3%	·
O=C1CO[C@H]2CN(Cc3ccccc3F)C[C@H]2N1c1ccccc1	-4.5%[70.6 µM]	i	79.4µM*	?	i
CC(C)C(=O)N1Cc2ccccc2CC2(CCCN2C)C1 (centres undefined)	·	i	-18.8%[172 µM]	-2.5%[138 µM]	·
Cc1cccc(-c2ccccc2C(=O)N2CCCC(CO)(Cc3ccccc3F)C2)c1 (centres undefined)	-9.3%	?	20µM*	79.4µM*	i
CNC(=O)C(=O)N1C[C@H](C(=O)NC)[C@H]2c3ccccc3N(CCOC)C(=O)[C@]21C	·	-4.0%[27.3 µM]	?	?	·
Cc1ccc(-c2ccccc2CN2CCN(C(=O)C3CCCC3)CC2)cc1Cl	·	i	?	?	·
CCc1cccc(NC(=O)c2ccc3c(c2)N(CC)C2CCCCCN2C3=O)c1 (centres undefined)	1.7%	i	31.6µM*	?	i
CC(C)CCN1CCOc2cc(C(=O)Nc3cccnc3)ccc2C1	-4.0%[70.6 µM]	4.3%[88.5 µM]	112µM*	-13.4%[138 µM]	i
O=C(c1ccc(F)cc1)N1CCC(Oc2ccccc2)C1 (centres undefined)	-0.3%	i	3.7%	i	i
COc1ccc(-c2noc([C@@H]3Cc4nc[nH]c4CN3Cc3ccc(C)cc3)n2)cc1	-24.9%[70.6 µM]	2.5%[88.5 µM]	89.1µM*	?	63.1µM*
COc1ccccc1-c1cccc(CN2CCCC(C(=O)NCc3cccc(Cl)c3)C2)c1 (centres undefined)	·	i	14.1µM*	31.6µM*	·
CCn1c2c(c(=O)n1Cc1ccccc1)CCN(Cc1cncc(OC)c1)C2	0.9%[70.6 µM]	i	3.7%[172 µM]	79.4µM*	i
OCc1cccc(-c2ccc3ncc(Nc4ccc(OCCN5CCCC5)cc4)n3n2)c1	6.3%[70.6 µM]	i	100µM*	?	i
CCN1c2cc(C(=O)Nc3ccc(Br)c(C)c3)ccc2C(=O)N2CCCC21 (centres undefined)	0.0%	i	?	-19.9%	i
CCC1Oc2ccc(NC(=O)c3ccccc3F)cc2CN(Cc2ccc3c(c2)OCO3)C1=O (centres undefined)	-4.8%	-5.7%	?	?	i
O=C(C[C@@H]1CCNC[C@@H]1Cc1cc(COc2ccccc2)on1)NC1CCCCC1	3.6%[70.6 µM]	i	100µM*	63.1µM*	i
O=C(NCC1CC1)c1cccc(OC2CN(C3CCCCC3)C2)c1	-8.8%	1.1%	-25.1%	?	i
COc1ccc(OCC(O)CN2CCC(=O)N(C/C=C/c3ccccc3)CCc3ccccc32)cc1 (centres undefined)	·	-10.9%[27.3 µM]	28.2µM*	?	·
COc1ccc(NC(=O)N2Cc3[nH]cnc3C[C@H]2c2nc(-c3ccc(C)cc3)no2)cc1	?	-5.0%[88.5 µM]	?	?	63.1µM*
